ChEMBL document CHEMBL4513216, “Probing the Open Global Health Chemical Diversity Library for Multistage-Active Starting Points for Next-Generation Antimalarials” (ACS Infect Dis, 2020)
Among all 68,000 compounds or so, about 2,700 (4%) showed an effect of 50% or more. Many of the other results were omitted from the sample, so strong results are more common in it than they were.

System: Plasmodium berghei
Assay: Screen against P. berghei liver stage (PbLuc), transformed with Luciferase, at 2uM
Assay type: functional, HepG2
Conditions: tested at 2 uM

Compound	INHIBITION [%]
CCOc1ncccc1C(=O)N1CCCC(n2nc(C)nc2C)C1 (centres undefined)	20.44
Cn1c(-c2ccccc2Cl)nc2cc(C(=O)NC(CO)CO)cnc21	56.89
CNS(=O)(=O)c1ccc(C(=O)NCc2ccnc(OC)c2)cc1	27.44
CCC(C)NC(=O)CCc1ccc(OCC(F)(F)F)c(OC)c1 (centres undefined)	51.94
CC1CCCCN1C(=O)c1nc2c(n1C(C)C)CCN(C)C2 (centres undefined)	-19.99
CC(C)CCS(=O)(=O)N1CCCC(c2nncn2C(C)C)C1 (centres undefined)	-108.93
Cc1cc(C(=O)N2CCCC2c2nc(O)cc(C(C)C)n2)on1 (centres undefined)	12.21
COCCn1ccc(=O)c(OCC(=O)Nc2ccc(OC)c(Cl)c2)c1C	30.58
Cc1cc(NCCc2nnc(N)s2)nc(-c2ccccc2)n1	7.02
O=C(Cc1c(F)cccc1F)N1CCN(CC(=O)N2CCCC2)CC1	57.95
Cc1cc(C)n(CC2CN(CCOc3ccc(C#N)cc3)CCO2)n1 (centres undefined)	13.24
O=C1NCC2(CCN(C(=O)c3ccc4c(c3)CCCO4)CC2)O1	50.59
COCCN1C[C@@H](C(=O)O)[C@H](c2ccccc2C)C1	42.2
Cc1ccsc1CN1CCn2c(COc3cccnc3)cnc2C1C (centres undefined)	3.63
CCc1nccn1-c1cncc(C2CCCN2Cc2cccnc2)n1 (centres undefined)	18.91
COc1cc(N2CCC3(CCN(Cc4csc(C)n4)C3)CC2)ncn1	7.76
COC1CN(C(=O)OCC(C)C)CCC(=O)N(C)c2ccccc21 (centres undefined)	-16.76
COCCNC(=O)C1CCCN(c2ccc3nncn3n2)C1 (centres undefined)	-56.23
CCCc1cc(=O)[nH]c(SCc2ccccn2)n1	4.95
CC(C)c1noc(C(C)N2CCN(Cc3cccs3)CC2)n1 (centres undefined)	41.76
Cc1ccc(CN2CCc3ncnc(-c4cccnc4)c3CC2)o1	18.57
O=C(NCc1cc[nH]n1)NCC(c1ccco1)N1CCCC1 (centres undefined)	-4.1
c1cn2c(n1)CN(C1CCOCC1)CC(CN1CCCC1)C2 (centres undefined)	29.95
CN(C)c1ccc(NC(=O)NCc2ccccn2)cn1	17.39
Cn1ccc(NC(=O)CN2C[C@@H]3CC[C@H]2CN(Cc2ccccn2)C3)n1	52.98
Cn1nccc1-c1cccc(CC2CCN(S(C)(=O)=O)C2)n1 (centres undefined)	-30.88

Compound	INHIBITION [%]
Cc1ccc(Cl)cc1NC(=O)Cn1cc(C(=O)O)ccc1=O	22.4
O=c1c(NCc2ccncc2)c(NCC(O)CN2CCOCC2)c1=O (centres undefined)	1.08
COc1ccc(CN2CCc3nc(C4CCCCN4C)ncc3C2)cc1 (centres undefined)	-8.87
O=C(c1ccc(O)nc1)N1CCN(C(=O)c2ccc(F)c(F)c2)CC1	-18.09
CCOCCCC(=O)Nc1ccc(OCc2noc(C3CC3)n2)cc1	18.09
CC(C)c1cc(C(=O)NCC2CCCN(C(C)C)C2)n(C)n1 (centres undefined)	48.04
CC(C)N1CCO[C@H]2CN(C(=O)c3ccsc3)C[C@H]21	65.32
CN(C)CC1CN(Cc2nc(-c3ccccn3)no2)CCO1 (centres undefined)	69.11
CC(C)COCCCNC(=O)c1cccnc1N1CCOCC1	-32.12
CN(C)CC1CN(C(=O)CCc2ccccc2)Cc2nccn2C1 (centres undefined)	-43.66
O=C(NC[C@]1(O)CCN(Cc2ccccc2F)C[C@H]1O)c1c[nH]cn1	38.96
CC(C)n1cc(C(=O)NCCN(C)C)c2n[nH]c(=O)c-2c1	9.1
O=C([C@H]1C[C@H]2OCC[C@H]2N(Cc2ccoc2)C1)N1CCCCO1	21.77
CC1CN(C)c2ccccc2CN1C(=O)NCc1ccon1 (centres undefined)	16.79
CC(C)N(C)Cc1nnc2n1CCCN(c1cnccn1)C2	20.01
c1cnnc(N[C@@H]2CC[C@@H]3CN(Cc4c[nH]c5ccccc45)C[C@@H]32)c1	-2.96
COc1ccc(CN2CCN(C(=O)c3ccc(C)n3C)CC2)cc1	-10.64
Cc1ccnc(NC(=O)C2CCCO2)c1 (centres undefined)	23.39
c1nc(N2CCCC(Cn3cncn3)C2)c2sccc2n1 (centres undefined)	68.24
CCOc1ccc(S(=O)(=O)N(CCOC)Cc2ccoc2)cc1F	21.37
CN1CCN(C(=O)C2CCCN(c3cccnn3)C2)CC1 (centres undefined)	59.49
Cc1cccc(-c2nc(CN3CC(n4nc(C)cc4C)C3)no2)c1	51.31
Cc1ccc(CN2CCCn3c(nc(Cn4ccnc4)cc3=O)C2)o1	33.97
CS(=O)(=O)N1CCN(c2cc(-n3cccc3)ncn2)CC1	19.08
CN1CCN(C(=O)c2cccn2C)c2ccccc2C1	-9.98
Cc1nc(C)n(CC2CN(c3ccc(C#N)cn3)CCO2)n1 (centres undefined)	-16.42

Compound	INHIBITION [%]
CN(Cc1cnc(N)nc1)C(=O)c1coc(COc2cccc(F)c2)n1	51.31
CN(CCSc1ccccc1)C(=O)c1cn2c(n1)CNCC2	54.29
CC(C)C1CN(C(=O)Nc2cnn(CC(F)F)c2)CCO1 (centres undefined)	-5.66
CCN1CCNC(=O)C12CCN(S(=O)(=O)c1ccc(F)cc1)CC2	26.55
CC[C@H]1CN(C(=O)c2cnc(CN3CCCC3)s2)CC[C@@]1(C)O	-47.18
CCOc1cccc2c1OCC(=O)N(c1ccc3c(c1)OCO3)C2	25.73
O=C(NCc1ccnc(OCC(F)(F)F)c1)NCC1CCOC1 (centres undefined)	-3.72
CC(C)(NCC(=O)NCC1CC1)c1ccc2c(c1)OCCO2	-51.94
CC[C@@]1(O)CCN(C(=O)CN(C)Cc2ccc(F)cc2)C[C@H]1O	25.06
COCC(=O)N1CCC2(CCN(Cc3ccc(C)cc3)CC2)CC1	-4.2
CNC1CCCN(Cc2noc(C3CC3)n2)C1 (centres undefined)	8.91
CC(C)Oc1ccc(CN)c(C(F)(F)F)c1	28.94
CCS(=O)(=O)N(C)CCCNC(=O)c1cc(Cl)cc2cccnc12	61.08
O=C(O)[C@]12CCCN(Cc3ccsc3)C[C@H]1CN(c1ncccn1)C2	53.55
CC(C)OCCN1CCN(C(=O)c2cccc(CC#N)c2)CC1	5.72
O=C1NCCCCC1Sc1n[nH]c(=O)n1C1CC1 (centres undefined)	-5.76
CCC1(c2ccc(NS(=O)(=O)N(C)C)cc2)CCC(=O)NC1=O (centres undefined)	-11.81
Cc1nnc(NC(=O)c2c3c(nn2C2CCS(=O)(=O)C2)CCC3)s1 (centres undefined)	48.68
CC(=O)N(Cc1ncc(C)o1)C1CCN(Cc2noc(C)n2)C1 (centres undefined)	71.13
COC1[C@@H]2CC[C@H]1CN(c1nc(C)nc3ccsc13)C2 (some centres undefined)	-67.34
O=C(c1cscn1)N1CCC2(CN(Cc3ccoc3)C2)C1	46.87
Cc1cncc(C(=O)N2CCCC(O)(CN3CCCC3)C2)c1 (centres undefined)	-22.01
CS(=O)(=O)N(Cc1ccon1)c1ccc2c(c1)OCO2	37.25
CCS(=O)(=O)N1CCCC(c2ccnc(N(C)C)c2)C1 (centres undefined)	59.91
Cc1cc(C)c(CNC(=O)N(C)Cc2cccc(F)c2)c(=O)[nH]1	-9.17
Cc1cc(CN2CCc3nc(N4CCOCC4)nc(O)c3CC2)c(C)s1	22.84

Compound	INHIBITION [%]
Cn1ccnc1CN1CCCN(C(=O)c2ccc3[nH]nnc3c2)CC1	-56.99
CC1CCCCN1CCNC(=O)c1ccn(-c2cccc(F)c2)n1 (centres undefined)	2.18
COCCS(=O)(=O)NC(C)c1cccc(C)c1C (centres undefined)	16.38
CCN(CC)[C@@H]1CN(Cc2nccn2C)[C@@H]2CCCO[C@H]12	-3.53
CCc1ccc(C2NCCc3cc4c(cc32)OCCO4)cc1 (centres undefined)	-5.98
CC1(C)[C@@H]2CC=C(CN3CCCn4nc(CCC(=O)O)cc4C3)[C@H]1C2	6.88
CCc1nc2n(n1)CC(NCc1nc(-c3cccnc3)no1)CC2 (centres undefined)	41.71
O=C(CCC1CCCO1)NCc1ccc(Br)cc1F (centres undefined)	1.52
O=C(Nc1ccc(Cl)cn1)c1nn(C2CCS(=O)(=O)C2)c2c1CCCC2 (centres undefined)	66.3
Cn1c(=O)[nH]c2cc(C(=O)OCC(F)F)ccc21	-67.78
O=C(NC[C@H]1Cn2c(-c3ccccc3)cnc2CO1)C1CC1	35.6
Cc1cccnc1CN1CCN(C(=O)CCn2ccc(=O)[nH]c2=O)CC1	35.88
O=C(c1ccncc1F)N1CCc2onc(COc3cccnc3)c2C1	54.89
CCN1CCN(C)C(=O)C12CCN(Cc1csc(C)n1)CC2	-66.6
COc1cc(C2CC(=O)Nc3c2nc2n3CCCC2)ccc1O (centres undefined)	0.1
C[C@]1(O)CCN(Cc2ncccc2F)C[C@@H]1Oc1ccccc1	51.99
Cc1ncc2c(c1CNC(=O)C1(C)CC1)CCNC2	51.9
CSc1ccc(OC(C)C(=O)Nc2c(C)n[nH]c2C)cc1 (centres undefined)	3.5
CCN(CC)C(=O)c1ccc(Cl)c(NC(=O)c2cnc(C)cn2)c1	20.71
Cc1nn2cc(CCNC(=O)c3cc(C(C)C)no3)nc2s1	11.9
Cc1cc(C(C)NC(=O)c2c[nH]c(=O)c(Cl)c2)c(C)o1 (centres undefined)	25.72
CC(C)Oc1ncc(C(=O)N2CCC(CC(N)=O)CC2)cc1Cl	64.9
COc1ccc(Br)cc1Cn1nc(C(N)=O)ccc1=O	-21.09
c1cc(-c2cncc(C3CCNCC3)n2)n[nH]1	29.25
O=C(CC1CC1)N1CCO[C@H]2[C@H](OCCCn3cccn3)CC[C@@H]21	37.74
COC(=O)[C@H]1CN(C(=O)NC(C)C)CCN1C(=O)C1CCCCC1	16.67
